Where “and” joins values, the source holds several entries; their conditions need not be identical. Equal values may be shown once. Some structures have more than one record in an assay (separate samples or runs), and their calls can disagree. Calls of active or inactive are those of the source. How the source made its calls: active means hit-call score of the fitted dose curve at least 0.9, where 1 is the maximum; inactive means score below 0.9.
Assay: CCTE_Shafer_MEA_dev_interburst_interval_mean: CCTE's Neural Network Formation Assay for Mean Interburst Interval, Shafer Lab (AID 2284046)
Experimental: CCTE_Shafer_MEA_dev assay is conducted using Axion Biosystems 48 well microelectrode array (MEA) plates and Maestro recording system. Each well of the MEA plate contains a grid of 16 microelectrodes embedded in the culture surface. Electrically active cells, such as neurons, can be cultured over the electrodes, and electrical activity in these cells can be recorded extracellularly. The spontaneous firing of neurons is captured from each electrode on a microsecond timescale providing both temporally and spatially precise data. […] The CCTE_Shafer_MEA_dev assay uses primary cultures of rat cortical neurons. Recordings are made on days post-plating 5, 7, 9 and 12. As these cultures mature over time, neural networks develop functional activity and form cohesive networks in which electrical activity can be highly coordinated. CCTE_Shafer_MEA_dev_interburst_interval_mean is 1 of 19 assay components of the CCTE_Shafer_MEA_dev assay. It measures the average time interval between consecutive single-electrode bursts (temporally-clustered groups of action potential firing) during a recording in a microelectrode array (MEA) using Axion Biosystems Maestro 768 channel amplifier with the AxIS adaptive spike detector. The mean inter-burst interval is averaged across the actively bursting electrodes to report a well-mean value. To collapse across multiple recordings made on days post-plating 5, 7, 9 and 12, the trapezoidal area-under-the-curve of the component is calculated.Data from the assay component CCTE_Shafer_MEA_dev_interburst_interval_mean was analyzed into 1 assay endpoint. This assay endpoint, CCTE_Shafer_MEA_dev_interburst_interval_mean, was analyzed in the negative analysis fitting direction relative to DMSO as the negative control and baseline of activity. Using a type of functional reporter, gain or loss-of-signal activity can be used to understand electrical activity.
On the day prior to culture, each well was coated thoroughly with 150 uL of 0.05% polyethyleneimine (PEI, Sigma Cat P3143) in 50 mM HEPES (Sigma Cat H7523) at a pH of 8. The plate was incubated at 37C for one hour. PEI was rinsed out with 500 uL of sterile water three times. Plates were stored at 4C until the day of culture. This culture was plated at a seeding density of 1.5 x 10^5 cells/well on a 48-well MEA plate, prepared as described above. Cells were administered via a 25 uL media/laminin ([…]; Sigma Cat L2020-1MG) drop directly onto the microelectrode array, as adding the cells with the laminin results in better attachment than pre-coating with laminin. After 2 hours, an additional 475 uL of cortical media was added and the cells returned to the incubator. Exposure starts at day 0 of plating and is continued over twelve days of network development until the experiment is terminated. Cells are fed with fresh medium on DIV 5 and 9, following the recordings on those days. The entire volume of media in the well is exchanged and any vehicle or compound treatment is renewed. Complete details are found in OP-NHEERL/ISTD/SBB/TJS/2015-03-r0 (available on request, email shafer.tim@epa.gov). Measurement of the electrical activity is non-invasive, and recordings can be made from the same plate over multiple different days of the culture. In cortical neurons, this allows for the measurement of extracellular action potentials over the period during which networks form in the MEA plate.

Row | SMILES | outcome | AC50
1 | N#Cc1nn(-c2c(Cl)cc(C(F)(F)F)cc2Cl)c(N)c1S(=O)C(F)(F)F (configuration not stated) | inactive | 
2 | CCOC(=O)CC(SP(=S)(OC)OC)C(=O)OCC (configuration not stated) |  | 16.8 µM (active) and 15 µM (active)
3 | CCNc1nc(Cl)nc(NC(C)C)n1 | inactive | 
4 | COP(N)(=O)SC (configuration not stated) | inactive | 
5 | COP(=S)(OC)Oc1nc(Cl)c(Cl)cc1Cl | inactive | 
6 | Cc1c(F)c(F)c(COC(=O)C2C(/C=C(\Cl)C(F)(F)F)C2(C)C)c(F)c1F (configuration not stated) | inactive | 
7 | CC(C)(C)c1ccc(CSc2cnn(C(C)(C)C)c(=O)c2Cl)cc1 |  | 3 nM (active)
8 | C=CCC1=C(C)C(OC(=O)C2C(C=C(C)C)C2(C)C)CC1=O (configuration not stated) | inactive | 
9 | COC(=O)N(OC)c1ccccc1COc1ccn(-c2ccc(Cl)cc2)n1 |  | 264 nM (active) and 13.7 nM (active)
10 | CCCCC(CC)COC(=O)c1ccccc1C(=O)OCC(CC)CCCC (configuration not stated) | inactive | 12600 nM (active)
11 | C=CC1(C)OC(=O)N(c2cc(Cl)cc(Cl)c2)C1=O (configuration not stated) | inactive | 
12 | CN(C)C(=S)SSC(=S)N(C)C |  | 11.6 nM (active)
13 | CNC(=O)ON=CC(C)(C)SC | inactive | 
14 | CO/C=C(/C(=O)OC)c1ccccc1Oc1cc(Oc2ccccc2C#N)ncn1 |  | 2.29 µM (active) and 1.06 µM (active)
15 | CCCCNC(=O)n1c(NC(=O)OC)nc2ccccc21 | inactive | 
16 | C=CCC1=C(C)[C@@H](OC(=O)[C@@H]2[C@@H](C=C(C)C)C2(C)C)CC1=O | inactive | 
17 | CCOc1cc(Oc2ccc(C(F)(F)F)cc2Cl)ccc1[N+](=O)[O-] |  | 4760 nM (active)
18 | Cc1ccc(-c2c(Cl)nc(C#N)n2S(=O)(=O)N(C)C)cc1 | inactive | 
19 | COc1ccc(C(c2ccc(OC)cc2)C(Cl)(Cl)Cl)cc1 | inactive | 
20 | CCCCNC(=O)OCC#CI |  | 3.24 µM (active) and 2.21 µM (active)
21 | CCCCOC(=O)c1ccccc1C(=O)OCCCC | inactive | 

Reference: PubChem BioAssay (EPA / NIEHS)
